Measurements: PubChem BioAssay AID1159580 (chemical genetic matrix, 2015)
Out of some 5,500 compounds screened, about 2,000 (36%) were called active. Another 18% or so got no clear call; they are omitted. Rule as the data show it: active = normalized growth mostly below about 0.91 (no sharp cut-off); inconclusive = no clear call, values can overlap the other calls; inactive = mostly above about 0.92. Some of the results follow.

Assay: chemical genetic growth profiling, strain panel (AID 1159580);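 also: tested at 20 µM; growth read once vehicle control cultures reached saturation at 30 °C; 1 = growth at the plate median or of vehicle wells; lower values mean less growth of the strain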
Settings: S. cerevisiae deletion strains, growth OD

Measured: normalized growth

CNS(=O)(=O)Cc1ccc2[nH]cc(CCN(C)C)c2c1
inactive: locus YAL021C, strain ccr4, active compounds read low 0.999 | locus YAL026C, strain drs2, active compounds read low 1.02 | locus YAL030W, strain snc1, active compounds read low 1.02 | locus YBL061C, strain skt5, active compounds read low 1.03 | locus YBR009C, strain hhf1, active compounds read low 1.03 | locus YBR023C, strain chs3, active compounds read low 1.03 | locus YBR171W, strain sec66, active compounds read low 1.04 | locus YBR231C, strain swc5, active compounds read low 1.03 | locus YBR279W, strain paf1, active compounds read low 1.02 | locus YCL011C, strain gbp2, active compounds read low 1.02 | locus YCL016C, strain dcc1, active compounds read low 1.02 | locus YCL069W, strain vba3, active compounds read low 1.03 | locus YCR088W, strain abp1, active compounds read low 1.03 | locus YDL005C, strain med2, active compounds read low 1.04 | locus YDL040C, strain nat1, active compounds read low 1.02 | locus YDR001C, strain nth1, active compounds read low 1.04 | locus YDR069C, strain doa4, active compounds read low 1.02 | locus YDR137W, strain rgp1, active compounds read low 1.04 | locus YDR159W, strain sac3, active compounds read low 1.03 | locus YDR195W, strain ref2 1 | locus YDR297W, strain sur2, active compounds read low 1.02 | locus YDR334W, strain swr1, active compounds read low 1.02 | locus YDR335W, strain msn5, active compounds read low 1.02 | locus YDR392W, strain spt3, active compounds read low 1.01 | locus YEL003W, strain gim4, active compounds read low 1.02 | locus YEL037C, strain rad23, active compounds read low 1.03 | locus YEL061C, strain CIN8 (second series), active compounds read low 1.03 | locus YER015W, strain faa2, active compounds read low 1.02 | locus YER016W, strain bim1, active compounds read low 1.02 | locus YER111C, strain swi4, active compounds read low 1.02 | locus YER155C, strain BEM2 (second series), active compounds read low 1 | locus YFR010W, strain ubp6, active compounds read low 1.03 | locus YGL167C, strain pmr1, active compounds read low 1.03 | locus YGL173C, strain kem1, active compounds read low 1.05 | locus YGL227W, strain vid30, active compounds read low 1.03 | locus YGL240W, strain doc1, active compounds read low 1.02 | locus YGL253W, strain hxk2, active compounds read low 1.02 | locus YHR013C, strain ard1, active compounds read low 1.07 | locus YHR027C, strain rpn1, active compounds read low 1.04 | locus YHR030C, strain SLT2, active compounds read low 1.07 | locus YHR079C, strain IRE1, active compounds read low 1.05 | locus YHR142W, strain chs7, active compounds read low 1.04 | locus YJL092W, strain hpr5, active compounds read low 1.03 | locus YJL095W, strain BCK1 (second series), active compounds read low 1.02 | locus YJL095W, strain BCK1, active compounds read low 1.01 | locus YJL115W, strain asf1, active compounds read low 1.03 | locus YJL129C, strain trk1, active compounds read low 1.07 | locus YJL154C, strain vps35, active compounds read low 1.03 | locus YJL164C, strain tpk1, active compounds read low 1.02 | locus YJL166W, strain qcr8, active compounds read low 1.02 | locus YJL187C, strain SWE1, active compounds read low 1.03 | locus YJR066W, strain TOR1, active compounds read low 0.977 | locus YKL160W, strain elf1, active compounds read low 1.02 | locus YKR026C, strain gcn3, active compounds read low 1.03 | locus YKR091W, strain srl3, active compounds read low 1.01 | locus YLL001W, strain dnm1, active compounds read low 1.02 | locus YLL026W, active compounds read low 1.01 | locus YLL041C, strain sdh2, active compounds read low 1.02 | locus YLR027C, strain aat2, active compounds read low 1.01 | locus YLR113W, strain HOG1, active compounds read low 0.935 | locus YLR221C, strain rsa3, active compounds read low 1.02 | locus YLR258W, strain gsy2, active compounds read low 1.03 | locus YLR262C, strain YPT6 (second series), active compounds read low 1.04 | locus YLR320W, strain mms22, active compounds read low 1.04 | locus YLR342W, strain FKS1, active compounds read low 1.02 | locus YLR357W, strain rsc2, active compounds read low 1.02 | locus YLR370C, strain arc18, active compounds read low 1.01 | locus YLR384C, strain iki3, active compounds read low 1.03 | locus YML120C, strain ndi1, active compounds read low 1.02 | locus YMR058W, strain fet3, active compounds read low 1.04 | locus YMR125W, strain sto1, active compounds read low 1.02 | locus YMR129W, active compounds read low 1.01 | locus YMR205C, strain PFK2, active compounds read low 1.05 | locus YMR231W, strain pep5, active compounds read low 1.03 | locus YNL071W, strain lat1, active compounds read low 1.03 | locus YNL183C, strain NPR1, active compounds read low 0.97 | locus YNL209W, strain ssb2, active compounds read low 1.02 | locus YNL248C, strain rpa49, active compounds read low 1.06 | locus YNL322C, strain KRE1 (second series), active compounds read low 1.02 | locus YNR049C, strain mso1, active compounds read low 1.02 | locus YOR001W, strain rrp6, active compounds read low 1.03 | locus YOR070C, strain gyp1, active compounds read low 1.03 | locus YOR080W, strain dia2, active compounds read low 1.03 | locus YOR083W, strain WHI5, active compounds read low 1.01 | locus YOR106W, strain vam3, active compounds read low 1.05 | locus YOR231W, strain MKK1, active compounds read low 1.03 | locus YOR265W, strain rbl2, active compounds read low 1.01 | locus YOR270C, strain vph1, active compounds read low 1.1 | locus YOR290C, strain snf2, active compounds read low 1.02 | locus YPL051W, strain arl3, active compounds read low 1.02 | locus YPL078C, strain atp4, active compounds read low 1.02 | locus YPL106C, strain sse1, active compounds read low 1.03 | locus YPL240C, strain hsp82, active compounds read low 1.02 | locus YPL256C, strain CLN2, active compounds read low 1.06
